GTP binding activity data for 101 compounds are collected here from PubChem BioAssay AID760 (NMMLSC, 2007).

Each structure is given as a SMILES string. The whole screen tested about 190,000 compounds, of which about 360 (0.19%) were called active. Inconclusive results (about 2%) are left out.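 The calls were made as follows: active = GTP binding activity at least 20 points away from 100%, either lowered or raised; inconclusive = signal likely due to the compound's own green fluorescence; inactive = the rest.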 What follows is part of a selection rich in actives, with near analogues and random picks from the rest.

The assay has as its target Ras-related protein Rab-2A (Canis lupus familiaris) (UniProt P61105). Description: Rab2 wt fluorescent GTP binding changes, either direction – biochemical, dog, bead-based flow cytometry, multiplex, primary screen (AID 760).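 Also: 0% = beads with excess unlabeled GTP and 100% = no-compound control corrected for plate trend.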 The conditions noted are these: GST-Rab2 wt beads, Bodipy-GTP binding, at 10 µM. (Flow cytometry measures light scatter and fluorescence of single cells or particles in a stream.)
For `N#C/C(=C\c1ccc(-c2cccc([N+](=O)[O-])c2)o1)C(=O)NCCN1CCOCC1`, the GTP binding activity is 92% (inactive). `Cc1ccc(N(C(=O)Cc2cccs2)C2C=CS(=O)(=O)C2)cc1Cl` (stereo unspecified): the GTP binding activity was 100% (inactive). In the case of `Cn1nc(-c2ccccc2)c(CO)c1Sc1ccccc1`, the GTP binding activity was 93% (inactive). As for `CC(C)=CCN1CCN(Cc2ccc(Oc3ncccn3)cc2)CC1CCO` (stereo unspecified), the figure is 100% (inactive). With `COCCNc1nc2nonc2nc1N(C)Cc1ccc(C)cc1`, the GTP binding activity was 95% (inactive). For `O=S(=O)(Nc1cc(S(=O)(=O)N2CCOCC2)ccc1N1CCCC1)c1cccs1`, the GTP binding activity was 98% (inactive). As to `COc1ccc(/C=N/Nc2ncnc3sc4c(c23)CCCC4)cc1O`, the GTP binding activity is 71% (active).

Turning to `CC1CCCCC1NC(=O)CO/N=C/c1ccc(OC(F)F)cc1` (stereo unspecified), the GTP binding activity is 97% (inactive). As for `CSCC(=O)N1CCCC(C(=O)c2cc(F)ccc2F)C1` (stereo unspecified), the GTP binding activity is 97% (inactive). In the case of `O=C(NNC(=S)NC(=O)c1cn(-c2ccccc2)nc1-c1ccccc1)c1ccncc1`, the GTP binding activity is 90% (inactive). `O=C(Nc1cccnc1)c1ccc(Cl)cc1[N+](=O)[O-]`: the GTP binding activity was 103% (inactive). The same measure for `CN(C)CCOCCOc1ccc(Cl)c2ccccc12`: 106% (inactive).

Take `O=C(NCC1CCCO1)C1CCN(C2CCN(C(=O)C3CCCCC3)CC2)CC1` (stereo unspecified): the GTP binding activity is 98% (inactive). The same measure for `O=C(Nc1nnc(C2CC2)s1)C1=NN(C2CCS(=O)(=O)C2)C(=O)CC1` (stereo unspecified): 96% (inactive). The same measure for `COc1cccc(CN(C)CC(=O)Nc2sc3c(c2C#N)CCC3)c1`: 92% (inactive); for `CN(CCC1CCOCC1)Cc1cn[nH]c1-c1ccc(-c2ccccc2)cc1`: 96% (inactive). As for `CCOC(=O)c1ccc(N/C(=N/S(=O)(=O)c2ccccc2)c2ccccc2)cc1`, the figure is 95% (inactive); as for `Cc1ccc(NC(=O)c2ccccn2)cc1S(=O)(=O)N1CCOCC1`, 99% (inactive); as for `Cc1cc(OCC(=O)NC2CCN(C)CC2)ccc1[N+](=O)[O-]`, 98% (inactive).

Take `CC1CC(C)CN(C(=O)CSc2ccsc2[N+](=O)[O-])C1` (stereo unspecified): the GTP binding activity is 102% (inactive). As for `CCN1CCN(C(=O)CCN2C(=O)c3ccccc3C2=O)CC1`, the figure is 98% (inactive); as for `O=c1c(-c2ccccc2)cnc2n1CCS2`, 96% (inactive); as for `N#C/C(C(=S)Nc1ccccc1)=C1/NN=C(N2CCOCC2)N1c1ccccc1`, 90% (inactive). Consider `Cc1c(Br)ccc(NC(=O)COc2ccccc2C(N)=O)c1C`, for which the GTP binding activity is 102% (inactive). With `Cc1cc(C)n(-c2ccc3nncn3n2)n1`, the GTP binding activity is 102% (inactive). `O=C(Cc1ccccc1)N1CCN(S(=O)(=O)c2ccc([N+](=O)[O-])cc2)CC1`: the GTP binding activity is 98% (inactive). The same measure for `COc1ccc(S(=O)(=O)N2CCOCC2)cc1C(=O)Nc1nc2ccccc2s1`: 72% (active); for `COc1ccc2oc(=O)c(C(=O)N3CCCC3)cc2c1`: 98% (inactive). As for `COC(=O)c1sc2[nH]c(=S)n(N)c(=O)c2c1C`, the figure is 100% (inactive). As to `COc1ncnc2sc3c(c12)CCCC3`, the GTP binding activity is 102% (inactive). As for `Cc1cc(CNCc2c(C(=O)N(C)Cc3ccccc3)nc3ccccn23)nn1C`, the figure is 101% (inactive). As for `Clc1ccc(CN2CCN(/N=C/c3cccnc3)CC2)cc1`, the figure is 101% (inactive); as for `CC(C)NC(=O)/C(C#N)=C\c1ccc(N(C)C)c(Br)c1`, 94% (inactive); as for `O=C(NNC(=O)c1ccccc1[N+](=O)[O-])Nc1ccccc1C(F)(F)F`, 101% (inactive).

Take `Cc1ccc(N(C(=O)c2ccc(S(=O)(=O)N(C)C)cc2)C2C=CS(=O)(=O)C2)cc1` (stereo unspecified): the GTP binding activity was 99% (inactive).

For the compound `CCc1nnc(NC(=O)CSc2nnnn2-c2cccc(C(C)=O)c2)s1`, the GTP binding activity was 97% (inactive).

As to `CCN(CC)S(=O)(=O)c1ccc(N2CCCC2)c(NS(=O)(=O)c2cccs2)c1`, the GTP binding activity was 94% (inactive). The same measure for `COC(=O)c1cc2n(n1)CCCNC2=O`: 100% (inactive).

In the case of `O=c1[nH]n2c(-c3ccccc3)nc(O)c2c2ccccc12`, the GTP binding activity is 95% (inactive). For the compound `COc1ccc(N(CC(=O)NC2CCCC2)C(=O)CS(=O)CC(=O)Nc2ccc3c(c2)OCO3)cc1` (stereo unspecified), the GTP binding activity is 95% (inactive). As to `CCN(CC)c1ccc(C(=O)c2cnc(/N=C/N(C)C)s2)cc1`, the GTP binding activity was 95% (inactive). The same measure for `Cn1nnnc1SCC(=O)Nc1nc2ccccc2s1`: 97% (inactive); for `CCN(C(=O)COC(=O)c1cc(S(=O)(=O)N2CCc3ccccc32)ccc1OC)C1CCS(=O)(=O)C1` (stereo unspecified): 96% (inactive); for `COc1ccc(CCNC(=O)COC(=O)Cc2cc(OC)c(OC)c(OC)c2)cc1`: 96% (inactive).

Turning to `O=C(N/C(=C\c1ccc(F)cc1)C(=O)N1CCCCCC1)c1ccccc1`, the GTP binding activity was 98% (inactive). As for `CCOc1ccccc1N1CCN(C(=O)COc2ccc3c(C)cc(=O)oc3c2)CC1`, the figure is 98% (inactive); as for `COc1ccc(/C=C/C2=CC(C)(C)NC(=S)N2)c(OC)c1`, 96% (inactive).

For the compound `Cc1ccc(S(=O)(=O)N2CCOCC2)cc1NC(=O)CSc1nnc(N)s1`, the GTP binding activity is 98% (inactive). As for `COc1ccc(C/C(N)=N/OC(=O)c2ccco2)cc1OC`, the figure is 101% (inactive). The same measure for `CCOC(=O)c1ccc(NC(=O)C2CC(=O)Nc3nc4ccccc4n32)cc1` (stereo unspecified): 94% (inactive); for `C=CCN(CC=C)S(=O)(=O)c1ccc(C(=O)Nc2nc3c(s2)CCc2ccccc2-3)cc1`: 39% (active); for `O=S(=O)(NCc1ccccc1)c1ccc(S(=O)(=O)N2CCCC2)cc1`: 100% (inactive). `Cc1ccc(NC(=S)NC(=O)c2ccc(-c3ccccc3)cc2)c(C)c1`: the GTP binding activity was 97% (inactive). As for `O=C(/C=C/c1ccc(N2CCOCC2)cc1)c1ccccc1`, the figure is 97% (inactive). The same measure for `COc1ccc(CC(=O)NCc2nnc(SCC(=O)Nc3ncc(C)s3)n2C)cc1`: 98% (inactive); for `COc1ccc(S(=O)(=O)NCC2CCCN(C(=O)c3occc3C)C2)cc1` (stereo unspecified): 97% (inactive). As for `COc1ccc(C(=O)OCC(=O)NCC2CCCO2)cc1[N+](=O)[O-]` (stereo unspecified), the figure is 93% (inactive); as for `CCOC(=O)C1(Cc2ccc(Cl)cc2)CCN(C(=O)C2=NNC(=O)CC2)CC1`, 101% (inactive); as for `Cc1cc(NC(=O)CSc2nc3c(cc2C#N)CCCCC3)no1`, 94% (inactive). Turning to `O=C(Nc1ccc2oc(-c3ccccc3F)nc2c1)c1ccco1`, the GTP binding activity is 96% (inactive). The same measure for `C/C(=N\NC(=O)OC(C)(C)C)c1ccc[nH]1`: 98% (inactive). `Cc1ccnc2nc(C(=O)OCC(=O)N(CC(C)C)CC(C)C)nn12`: the GTP binding activity is 97% (inactive). As for `C/C(=N\Nc1ncc(Cl)cc1Cl)c1cccs1`, the figure is 98% (inactive); as for `O=C1CCC(=O)N1c1ccc(NCCc2ccccc2F)c([N+](=O)[O-])c1`, 101% (inactive). As for `CN1C(=O)/C(=C/C=C2\SCCN2C)OC1=S`, the figure is 98% (inactive); as for `O=C(CCC(=O)N1CCCC1)Nc1ccc([N+](=O)[O-])cc1`, 101% (inactive). The same measure for `COc1ccc(NC(=S)NCCN2CCC(C)CC2)cc1`: 100% (inactive).

`CCN(CC(=O)NC(=O)NCc1ccccc1)Cc1nc2ccccc2c(=O)[nH]1`: the GTP binding activity was 101% (inactive).

With `COCCN(CCOC)S(=O)(=O)c1ccc(C(=O)Nc2nc3c(s2)CCc2ccccc2-3)cc1`, the GTP binding activity was 102% (inactive).

For the compound `CC1COc2ccccc2N1C(=O)c1cccnc1Cl` (stereo unspecified), the GTP binding activity was 99% (inactive). As for `COc1ccc(CC(=O)N[C@@H](CCSC)c2nc3ccccc3[nH]2)cc1`, the figure is 99% (inactive); as for `COc1ccc(-n2c(C)nn(CC3CC3)c2=O)cc1`, 100% (inactive). The same measure for `CC(=O)Nc1ccc(OCCC[n+]2cccc(C(=O)[O-])c2)cc1`: 97% (inactive); for `COc1ccc(NC(=O)c2c(SC)nsc2SC)cc1`: 100% (inactive). As to `COc1ccc(-c2nn(-c3ccccc3)cc2CN2CCCO2)c(F)c1`, the GTP binding activity was 100% (inactive). As for `Cc1nc(N2CCOCC2)sc1C(=O)NN`, the figure is 100% (inactive). The same measure for `Cc1ccc(C(=O)CS(C)(=O)=O)cc1`: 104% (inactive); for `Nc1c(C(=O)O)cnn1-c1ccccc1`: 96% (inactive). As for `COc1ccc(S(=O)(=O)N2CCOCC2)cc1NC(=O)CSc1ncnc2ccccc12`, the figure is 93% (inactive); as for `CC1(C)CN(c2ccc(-c3ccnc4ncnn34)cc2)C1=O`, 99% (inactive). As to `O=C(Cc1csc(Nc2nc(=S)[nH]c3ccccc23)n1)NCCCN1CCN(c2cccc(Cl)c2)CC1`, the GTP binding activity is 78% (active).

As to `Cc1cc(C)n(CC(=O)Nc2ccc([N+](=O)[O-])cc2)n1`, the GTP binding activity was 96% (inactive). As for `COC(=O)c1ccc(CN2CCN(CCCc3ccccc3)C(CCO)C2)cc1` (stereo unspecified), the figure is 97% (inactive).

Consider `CNC(=S)N1CCC(NC(=O)C(Cc2ccc(F)cc2)NC(C)=O)CC1` (stereo unspecified), for which the GTP binding activity was 99% (inactive). The same measure for `CSc1ncccc1C(=O)NC1CCCCCC1`: 99% (inactive).

For `S=C(Nc1ccc(Br)cc1Cl)NC1CCN(Cc2ccccc2)CC1`, the GTP binding activity was 100% (inactive). As for `CN(C)CCCn1c(SCCN2C(=O)c3ccccc3C2=O)nc2ccccc2c1=O`, the figure is 95% (inactive); as for `O=C(CCn1c(=O)[nH]c2ccccc2c1=O)NCCCN1CCN(c2cccc(Cl)c2)CC1`, 101% (inactive); as for `Cc1ccc(CN2CCC(N3CCC(C(=O)NCC4CCCO4)CC3)CC2)o1` (stereo unspecified), 97% (inactive).

Turning to `COc1ccc(Cl)cc1N(CC(=O)N/N=C/c1ccc(OCC(N)=O)cc1)S(C)(=O)=O`, the GTP binding activity is 99% (inactive).

As to `CCCCC(NC(=O)c1cccc(Br)c1)C(=O)O` (stereo unspecified), the GTP binding activity was 93% (inactive). As for `CCOC(=O)c1ccc(Nc2cc(C)nc3nc(C)nn23)cc1`, the figure is 98% (inactive); as for `Cc1ccnc(NC(=O)CCCOc2ccccc2)c1`, 97% (inactive); as for `S=c1[nH]nc(Nc2ccccc2)s1`, 92% (inactive). On to `CCCC(c1nnnn1C(C)(C)C)N1CCN(Cc2ccccc2)CC1` (stereo unspecified), for which the GTP binding activity is 98% (inactive). As for `Cc1ccccc1NCC(=O)N/N=C\c1ccc([N+](=O)[O-])s1`, the figure is 98% (inactive). As for `COc1ccc(N2CCN(C(=O)CNS(=O)(=O)c3ccc(C)c(C)c3)CC2)cc1`, the figure is 96% (inactive).

For `Cc1ccc(CNC(=O)CCNS(=O)(=O)c2ccc(Br)s2)cc1`, the GTP binding activity is 99% (inactive). The same measure for `Cc1ccc(Nc2c(F)c(F)c(F)c(F)c2C(=O)O)c(C)c1`: 131% [activator] (active); for `O=C(COC(=O)CNC(=O)c1ccccc1F)NCC(F)(F)F`: 101% (inactive). The same measure for `O=C(Nc1ccc(F)cc1)C1CCN(C(=O)c2ccc([N+](=O)[O-])cc2)CC1`: 97% (inactive).
